Out of some 53,000 sequences screened, about 3,700 (7%) were called active. This is one part of a sample in which actives are shown more often than they occur. Values without a mark were called inactive.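 The calls were made as follows: active = gene knockdowns whose robust z-score for IL-1 alpha signal is at least 2 or at most -2, so actives lie on both sides; inactive = the rest.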

The nature of this assay: Components of the Cytosolic LPS Sensing Pathway: Gene Identification via Genome-wide siRNA Screen.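 Also: robust z of the log signal after scaling to non-targeting control siRNA wells of the plate.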 The following applies: RAW264.7 macrophages, IL-1a HTRF, actives lie on both sides, screened at 100 nM (by protocol), cells primed 5 h with Pam3CSK4 first. In short, it runs like this:
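RAW264.7; siRNA 100 nM final, RNAiMAX, 48h 37 degrees C; Pam3CSK4 5 h; LipidA + TransIT-TKO 24 h; IL-1a HTRF; CellTiter-Glo viability; robust z vs negative-control median.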
(In TR-FRET formats the signal depends on donor and acceptor labels being close together.)
With GCUUUUCACAUGAUGUGUUTT against Klrb1a, the z-score was -0.5.

For GGCUUAAGUGUGCAGCUACTT against B3gnt4, the z-score was -0.479.

With GCUACAUACCCAAAUACAUTT against Trpc4ap, the z-score was 2.1 (active).

As to GGAGAUCUAUGACAAGAAATT against Idh1, the z-score was -0.376.

With GCAACCAUCGUAGCAGAUCTT against Aaas, the z-score was 1.54.

Turning to GCAACACAUUUGAACCACUTT against Usp15, the z-score is -1.79.

In the case of GCUAAUCCCAUCUCGUCCUTT against 3110009E18Rik, the z-score is 1.15.

GGCGAGCUGGACAGAUUUGTT against Nudt6: the z-score is 3.33 (active).

As to GCUUAGAUCACCUAAUGACTT against Parp3, the z-score is 1.18.

In the case of GGACUUGAUUAUCUACACUTT against Stk24, the z-score was -2.24 (active).

GGAGAGCAUGUGACCAAAATT against Safb2: the z-score is 0.758.

Consider GCUUCAGCCAUUUCACCUUTT against Rnaseh2c, for which the z-score is 0.108.

GCAUGAUCUCAGGUGUUUGTT against Timm13: the z-score is -1.54.

Regarding CCAGAUCCUAAAGUCUUUATT against Trpd52l3, the z-score was 0.677.

Consider GCAAUAACCCAAUUCCUGATT against Phex, for which the z-score was 0.179.

As for GCCUUUUUACAGCUCAGGUTT against Zfp975, the z-score is -0.623.

GGUGGAGACAGAAAUCCAATT against Amot: the z-score was 0.23.

With GCUGAUUGAGCAUCCGAUGTT against Ggt1, the z-score was 2.78 (active).

For GCUCCUAAUGAAAUGGUUUTT against Kif2a, the z-score was 1.41.

Take CCAGUGGAAAUAACUUGUGTT against Fam53a: the z-score is 1.58.

On to GGAGAGGGUCUUAGUCAGATT against Wasf1, for which the z-score is 0.802.

Regarding GCAGAUCAAUGACUAUAGATT against Arhgef11, the z-score was 0.858.

For GGUUGUGAUCAAUUAUUCATT against Evl, the z-score is 1.27.

For the sequence GGAAACAACAACUGUCACATT against Defb40, the z-score was -2.13 (active).

With GGACUGAUUGAUAAAGUCATT against Srp54a, the z-score is -0.458.

Take GCUACACAUGGGAACUAACTT against 4631405J19Rik: the z-score was 1.51.

As to GGCCUGCGUUCAGAAGAGUTT against Wrn, the z-score was 3.46 (active).

On to GCUUAGUUUAUGAGAAUGCTT against Ptprh, for which the z-score was -0.791.

As to GGCUUUCAUGUGCCGUUUUTT against Gstm5, the z-score was 2.39 (active).

GGCUUCCAAAACAAAUCAATT against Rgn: the z-score is 0.857.

GGCCAUCCGCAUUUUUUCCTT against Mex3b: the z-score was -0.34.

For the sequence GGGCCUAUGUGCUUUAUAUTT against Usp8, the z-score was -0.0584.

GGGUAACAUGAAAGUGAUCTT against Mybbp1a: the z-score is -0.972.

With GGAAUCCUUUUCUUUCUAATT against Slc13a1, the z-score was 0.0492.

In the case of GGUGGUGUCAACCUUAAAATT against Nrsn1, the z-score was 0.253.

With GGACAGAUUCGACAAAGAGTT against Olfr1535, the z-score was -0.193.

As to GGCAUUUCAUAGAGAGAAUTT against LTO1, the z-score is -2.21 (active).

In the case of GGCCUAAUCGAAAUGUGGCTT against Trim12a, the z-score is 0.515.

As for GGUUUGAUGACAAAUACACTT against Spcs2, the z-score was 1.6.

For the sequence GCCAGUUCCUAUCUGGCUUTT against 4931428L18Rik, the z-score was 1.03.

For the sequence GGAUGAACCACCAUAUGUGTT against Olfr1188, the z-score was 4.69 (active).

GGAAAGUUUUGGCGACUACTT against Fbxw19: the z-score was 0.25.

On to GGAGAAUCUUAGAGAUUAUTT against Pramel1, for which the z-score is 0.722.

Take GGAGGAAUUUCAAAUACUATT against A530032D15Rik: the z-score was 0.853.

For the sequence GCUCAGUGGACAUGCUCUATT against Hpse, the z-score was -0.502.

With GGUUCUGGUAUAAGUUAACTT against Gabrg3, the z-score is 0.292.

On to GGCUUACCUACAACAAGUUTT against Ccnt1, for which the z-score was -2.07 (active).

As to GGAUCCAGAAGAGCAUCUCTT against Sap30, the z-score is -0.33.

On to GGACCUCACAGAUUAUGGGTT against Ebi3, for which the z-score was 0.693.

With GCGGCUUAGUCCAUCAGGATT against Aplf, the z-score is 0.819.

Turning to GGAGAAAGAAAGCAGUUUUTT against 2310067E19Rik, the z-score was 1.55.

As to GGGUUUUUGAUGAUGAUUCTT against Htatsf1, the z-score was -0.66.

Turning to GGUCUUCUGAAGAUGGCGUTT against Pja2, the z-score is 1.39.

On to GGAAUUCCCAAGAGAAGGATT against Gk, for which the z-score was -5.27 (active).

As for GGUACGAAGUCAAAGUGAATT against Dnmt3l, the z-score was 0.0494.

For the sequence CCACCGGAAUGACAUAAUGTT against Klk11, the z-score is -0.578.

For GCAUGCUGAGGGACACAGUTT against 1810055G02Rik, the z-score was -1.6.

With GGGCAUCACUUGUAAUUAATT against Bcl10, the z-score was -2.06 (active).

Turning to GCUUCAUGCACGGUUCUAUTT against Cib2, the z-score was 1.65.

On to GGACAAUGCCCUGUAUCAGTT against Clic3, for which the z-score is -0.822.

With GGAGCACAUCUUUUCUGCCTT against Mixl1, the z-score was -1.22.

As for GGAGGUAAAUGAAAAAUCUTT against Nop56, the z-score is 0.611.

With GAAAUGAGUCCUUGAAAAGTT against Olfr127, the z-score is -0.0661.

Consider CCCUGAAAAUUAUCGAGCGTT against Galnt18, for which the z-score was -0.493.

On to CGAAUGGCUAUCAGUGAGGTT against Tbc1d20, for which the z-score was -1.04.

For GGCCUUGUAAAUUAUGCAUTT against Klhl23, the z-score is 0.61.

Regarding GGACUAUCAUCUGAUGCCATT against Klhl18, the z-score is 2.45 (active).

Take GGUACAAUACAUUCAAACATT against Serpinb6c: the z-score was -0.82.

For GGCGAAUUAAUUAACCGCCTT against Abcb10, the z-score was 0.798.

Take GGUUGUUGUGACCUUCCUGTT against Bod1: the z-score was -2.65 (active).

For GGAAGUCCACGAAACUAAATT against Prl3d1, the z-score was 0.359.

For the sequence CCACUUUCAACCUGACCGUTT against Pcdhac2, the z-score was 0.345.

With CCUUGAUACCUUUCCAUGUTT against 9130008F23Rik, the z-score was -0.68.

Regarding GGCAAAUCUGAACAACAUUTT against Agt, the z-score is 1.16.

In the case of GCGAGAGUCACAAAGUGCATT against Rcc1l, the z-score is 1.35.

On to GGGCUAUCCUUCUGAAUUUTT against Csnk1d, for which the z-score is 1.46.

In the case of GGUAUGAUGAUUGUUAGAUTT against Phf20, the z-score was 0.141.

For the sequence GCCUCUAUAUCUUUCACUGTT against Olfr1209, the z-score was -2.16 (active).

Turning to CCAGUGUUGGUAACAAUAUTT against Stat4, the z-score was 0.0489.

For GGACCAACGUGCAGAAAUGTT against Metrn, the z-score was -0.702.

Turning to GGACAACCAAAAUGCAUUUTT against Zic3, the z-score was 0.517.

On to GCAACUAGCGUGUGUUCCUTT against Arpc1a, for which the z-score was 2.4 (active).

Turning to GAGAUGGAAAGUGGUUUCUTT against Olfr1226, the z-score is 0.543.

As for CCUAAAUUAGUAGGACGGUTT against Cdkn1a, the z-score was 0.675.

As to CCUACGGCAAACAGAGACUTT against Klk6, the z-score is -2.29 (active).

GGUCCAGAAGCAGAUGCUUTT against Zdhhc15: the z-score is -0.174.

Take GUGUCAUUUCCCGGGACAUTT against Atp5g1: the z-score is 1.64.

GCCUCUCAACUUAAUAACATT against Zup1: the z-score was -0.697.

On to GCAAGUGCGACUGUAUCUGTT against Gdpd2, for which the z-score was -2.2 (active).

GGUGGACCUGCACUUUACCTT against Fam135b: the z-score is 0.67.

On to CCGACAGACUCACAUACUGTT against Trex1, for which the z-score was -0.942.

With GGCACAAGCAGGAGAUAAATT against Serpinb2, the z-score is 2.05 (active).

Regarding GGUUUUAGAAUUCUGGACGTT against Plppr2, the z-score was 0.243.

Consider GGGAAGAGUUGGAUCGAUCTT against Shkbp1, for which the z-score was -0.0675.

As to CCUUUUAGCUCUGUGUAUUTT against Gldc, the z-score was -0.0983.

Regarding GGCACUCAAUGUCUUCUAUTT against Nbeal1, the z-score is 0.516.

On to GGAGAAGGAGCAGAUUAAATT against Krt8, for which the z-score is 2.07 (active).

Take GCGGAAAGGCCAAACGAUUTT against Inhbb: the z-score is -0.734.

Turning to CCCAUUUCACUUCAGUUUGTT against Osbp2, the z-score was -0.253.

As for GCUCAAAGUUUGAACUGGCTT against Atxn2l, the z-score is 0.153.

For the sequence GGAUCAUAAAAAGAAUCACTT against Gpr21, the z-score is 0.851.

For the sequence GCUAAAUUCUUUCCUGAAGTT against Rdx, the z-score is -1.

For the sequence GGCCCAGGUGGAUAGUUAUTT against Cep120, the z-score was 2.03 (active).

As to GGAUCAGUAGCAUUAACAATT against Tcf7l2, the z-score is 0.414.

As to GCUCUUAUCAGCAUGUAUATT against Birc6, the z-score was 1.7.

As to GGGUCAGAGUUUUUCCAUCTT against Otog, the z-score is 2.72 (active).

With GGCUUAUAUCUGAUUGAUGTT against Rom1, the z-score is -1.17.

With GGUAAAUAGCUGUCUUGGCTT against Cerk, the z-score is -0.622.

Values taken from PubChem BioAssay AID1508600 (Functional Genomics Laboratory (NCATS/FGL), 2020).
